Source: PubChem BioAssay (NCATS)
Results filed as inconclusive are left out. The source made the active and inactive calls. Calls follow the shape of the dose curve; as a rule, active = well fitted inhibition curve with a large enough effect; inconclusive = small, poorly fitted or top-dose-only effect; inactive = no such curve, though single readings can be large or run the other way.

target: Aldehyde dehydrogenase 1A1 (Homo sapiens) (UniProt P00352); experiment: qHTS for Inhibitors of the Aldehyde Dehydrogenase Family (ALDH1A1) Confirmatory screens (AID 2061316); settings: ALDH inhibition qHTS; series mostly up to 47.3 µM; also: nearly all actives have a fitted effect of over 65% in size
Potency is read from the fitted curve at half-maximal effect.

Structure (SMILES) | Potency
Cc1ccc([S+](=O)([O-])Nc2nn3c(=O)c4ccccc4nc3s2)cc1C | 12.7 µM (active)
CN(CC(=O)Nc1ccc(N2CCOCC2)cc1)Cc1cccc2ccccc12 | 11.3 µM (active)
COc1cccc(CNc2ccc(S(=O)(=O)Nc3cccs3)cc2)c1O | 0.634 µM (active)
O=c1c2ccccc2nc2sc(NS(=O)(=O)c3ccc4c(c3)CCC4)nn12 | 8.96 µM (active)
FC(F)(F)c1ccccc1-c1nc(NCc2ccc(-c3ccc(Cl)c(Cl)c3)cc2)c2ccccc2n1 | 20.1 µM (active)
O=C1c2ccccc2NC(c2ccc(-c3cccc(Cl)c3)o2)N1O (configuration not stated) | 22.5 µM (active)
O=S1(=O)N=C(Oc2ccc(Br)cc2)c2ccccc21 | 12.7 µM (active)
